Data as given in paper PMC7862700, “An all-to-all approach to the identification of sequence-specific readers for epigenetic DNA modifications on cytosine”.

Columns and labels:
Test in all cases: DAPPL (digital affinity profiling via proximity ligation, sequencing); 10 mM Tris-HCl pH 7.5, 50 mM NaCl, 1 mM DTT, 4% glycerol, room temperature, 30 min; GST-TFs on glutathione beads, 16-mer random dsDNA library, 0.1% formaldehyde crosslink after washing; high values mean tight binding
Settings in all cases: protein: recombinant; tags: N-terminal GST; dsDNA, one strand shown
ERF = biological target: T1, ERF (Homo sapiens, UniProt P50548 1-548)
T1 sequence: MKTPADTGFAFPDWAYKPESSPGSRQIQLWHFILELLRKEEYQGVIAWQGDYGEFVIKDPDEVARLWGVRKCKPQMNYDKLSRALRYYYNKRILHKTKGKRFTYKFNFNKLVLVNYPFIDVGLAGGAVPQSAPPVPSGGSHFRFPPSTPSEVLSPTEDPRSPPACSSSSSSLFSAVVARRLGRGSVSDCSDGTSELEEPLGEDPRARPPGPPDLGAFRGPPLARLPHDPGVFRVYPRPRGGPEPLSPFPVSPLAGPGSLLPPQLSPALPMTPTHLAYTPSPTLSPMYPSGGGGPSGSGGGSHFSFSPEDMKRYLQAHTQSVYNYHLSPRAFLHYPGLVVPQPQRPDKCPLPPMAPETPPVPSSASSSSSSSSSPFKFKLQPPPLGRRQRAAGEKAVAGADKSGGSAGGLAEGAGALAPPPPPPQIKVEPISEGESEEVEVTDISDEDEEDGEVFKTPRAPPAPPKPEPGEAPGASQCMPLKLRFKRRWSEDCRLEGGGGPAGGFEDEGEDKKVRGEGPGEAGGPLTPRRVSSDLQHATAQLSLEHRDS
Procedure, shortened: (§1)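 Binding signal is given per hexamer as its read frequency for a factor divided by its frequency in the tag-only sample. GST-fused human transcription factors were expressed in yeast, captured on glutathione beads, barcoded with DNA and pooled with that sample, then incubated with 200 nmole of a 16-mer random double-stranded DNA library in Tris/NaCl/DTT/glycerol buffer for 30 min at room temperature. The pools were then washed, crosslinked, proximity-ligated, amplified by PCR and sequenced on an Illumina NextSeq500.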

ETV3L = biological target: T2, ETV3L (Homo sapiens, UniProt Q6ZN32 1-361)
T2 sequence: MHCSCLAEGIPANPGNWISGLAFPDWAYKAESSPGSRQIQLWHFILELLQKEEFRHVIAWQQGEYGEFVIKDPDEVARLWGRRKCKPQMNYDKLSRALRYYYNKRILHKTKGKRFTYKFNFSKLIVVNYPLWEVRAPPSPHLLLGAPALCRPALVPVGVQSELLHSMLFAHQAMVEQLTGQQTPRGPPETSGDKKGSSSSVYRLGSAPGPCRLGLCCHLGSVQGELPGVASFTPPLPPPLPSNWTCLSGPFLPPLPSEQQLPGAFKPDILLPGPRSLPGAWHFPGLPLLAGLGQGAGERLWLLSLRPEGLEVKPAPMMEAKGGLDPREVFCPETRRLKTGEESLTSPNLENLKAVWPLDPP
Procedure, shortened: as §1

ETS2 = biological target: T3, ETS2 (Homo sapiens, UniProt P15036 1-469)
T3 sequence: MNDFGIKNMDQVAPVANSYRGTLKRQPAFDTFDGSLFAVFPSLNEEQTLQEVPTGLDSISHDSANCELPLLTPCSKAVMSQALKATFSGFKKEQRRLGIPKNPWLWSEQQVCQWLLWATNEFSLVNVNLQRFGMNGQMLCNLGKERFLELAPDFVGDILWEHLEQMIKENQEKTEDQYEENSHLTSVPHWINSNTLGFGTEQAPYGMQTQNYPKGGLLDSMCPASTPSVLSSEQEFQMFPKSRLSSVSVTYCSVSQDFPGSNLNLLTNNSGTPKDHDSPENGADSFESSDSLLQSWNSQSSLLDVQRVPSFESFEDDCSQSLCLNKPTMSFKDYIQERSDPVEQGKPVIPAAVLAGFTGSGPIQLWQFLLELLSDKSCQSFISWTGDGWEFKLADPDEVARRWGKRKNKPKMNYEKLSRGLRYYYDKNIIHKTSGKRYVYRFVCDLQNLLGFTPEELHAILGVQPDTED
Procedure, shortened: as §1

SPDEF = biological target: T4, SPDEF (Homo sapiens, UniProt O95238 1-335)
T4 sequence: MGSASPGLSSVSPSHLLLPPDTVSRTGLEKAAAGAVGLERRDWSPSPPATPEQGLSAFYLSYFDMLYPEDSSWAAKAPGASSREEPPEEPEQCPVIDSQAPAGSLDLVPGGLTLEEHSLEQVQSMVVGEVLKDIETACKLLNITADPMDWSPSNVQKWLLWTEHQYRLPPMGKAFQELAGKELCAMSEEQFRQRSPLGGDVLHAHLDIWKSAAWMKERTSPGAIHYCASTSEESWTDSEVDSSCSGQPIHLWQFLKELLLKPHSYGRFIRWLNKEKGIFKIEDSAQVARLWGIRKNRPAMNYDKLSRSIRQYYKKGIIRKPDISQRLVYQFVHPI
Procedure, shortened: as §1

ETV7 = biological target: T5, ETV7 (Homo sapiens, UniProt Q9Y603 1-341)
T5 sequence: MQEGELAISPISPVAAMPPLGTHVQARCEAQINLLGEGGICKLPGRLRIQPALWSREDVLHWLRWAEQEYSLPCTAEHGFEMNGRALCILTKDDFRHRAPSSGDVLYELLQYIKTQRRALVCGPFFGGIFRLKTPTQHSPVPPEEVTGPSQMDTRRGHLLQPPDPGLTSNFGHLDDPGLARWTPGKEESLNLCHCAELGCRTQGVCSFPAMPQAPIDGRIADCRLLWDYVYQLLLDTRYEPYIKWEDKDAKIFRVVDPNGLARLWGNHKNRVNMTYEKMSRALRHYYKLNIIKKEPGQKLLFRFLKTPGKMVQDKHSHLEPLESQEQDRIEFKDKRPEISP
Procedure, shortened: as §1

ELF5 = biological target: T6, ELF5 (Homo sapiens, UniProt Q9UKW6-2 1-255)
T6 sequence: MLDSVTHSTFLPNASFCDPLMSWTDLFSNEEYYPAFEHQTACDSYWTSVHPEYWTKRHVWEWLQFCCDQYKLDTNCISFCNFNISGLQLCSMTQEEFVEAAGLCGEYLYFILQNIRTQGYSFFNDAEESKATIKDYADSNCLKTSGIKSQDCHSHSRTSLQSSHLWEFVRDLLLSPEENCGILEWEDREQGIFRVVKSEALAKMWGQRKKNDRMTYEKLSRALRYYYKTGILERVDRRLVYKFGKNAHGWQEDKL
Procedure, shortened: as §1

ETV3 = biological target: T7, ETV3 (Homo sapiens, UniProt P41162-2 1-143)
T7 sequence: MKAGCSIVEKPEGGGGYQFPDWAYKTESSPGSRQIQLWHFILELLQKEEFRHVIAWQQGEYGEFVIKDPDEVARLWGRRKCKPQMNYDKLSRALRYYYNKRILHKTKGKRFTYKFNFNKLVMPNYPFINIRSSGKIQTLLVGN
Procedure, shortened: as §1

ETV6 = ETV6 (Homo sapiens, UniProt P41212 1-452)
Chain of ETV6 (P41212 whole entry): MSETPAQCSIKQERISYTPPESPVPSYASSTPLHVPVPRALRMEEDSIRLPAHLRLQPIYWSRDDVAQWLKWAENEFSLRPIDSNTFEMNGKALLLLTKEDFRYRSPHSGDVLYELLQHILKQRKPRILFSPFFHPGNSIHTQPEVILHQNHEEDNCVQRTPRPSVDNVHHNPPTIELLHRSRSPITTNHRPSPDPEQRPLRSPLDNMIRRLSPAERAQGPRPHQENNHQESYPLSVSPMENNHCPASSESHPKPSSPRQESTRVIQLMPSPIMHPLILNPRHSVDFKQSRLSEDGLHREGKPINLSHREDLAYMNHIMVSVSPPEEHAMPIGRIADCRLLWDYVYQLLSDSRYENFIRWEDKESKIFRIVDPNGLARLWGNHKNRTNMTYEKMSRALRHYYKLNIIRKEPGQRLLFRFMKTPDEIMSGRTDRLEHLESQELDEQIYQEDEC
Procedure, shortened: as §1

Sequence | binding signal (ERF) | binding signal (ETV3L) | binding signal (ETS2) | binding signal (SPDEF) | binding signal (ETV7) | binding signal (ELF5) | binding signal (ETV3) | binding signal (ETV6)
ATCTAG | 1.18 fold enrichment (6-mer frequency, TF over GST control) | 1.08 fold enrichment (6-mer frequency, TF over GST control) | 1.11 fold enrichment (6-mer frequency, TF over GST control) | 1.03 fold enrichment (6-mer frequency, TF over GST control) | 1.19 fold enrichment (6-mer frequency, TF over GST control) | 1.1 fold enrichment (6-mer frequency, TF over GST control) | 1.07 fold enrichment (6-mer frequency, TF over GST control) | 1.05 fold enrichment (6-mer frequency, TF over GST control)
CCTCCC | 1.59 fold enrichment (6-mer frequency, TF over GST control) | 1.49 fold enrichment (6-mer frequency, TF over GST control) | 1.58 fold enrichment (6-mer frequency, TF over GST control) | 1.38 fold enrichment (6-mer frequency, TF over GST control) | 1.44 fold enrichment (6-mer frequency, TF over GST control) | 1.49 fold enrichment (6-mer frequency, TF over GST control) | 1.43 fold enrichment (6-mer frequency, TF over GST control) | 1.44 fold enrichment (6-mer frequency, TF over GST control)
AACCTG | 1.17 fold enrichment (6-mer frequency, TF over GST control) | 1.08 fold enrichment (6-mer frequency, TF over GST control) | 1.27 fold enrichment (6-mer frequency, TF over GST control) | 1.13 fold enrichment (6-mer frequency, TF over GST control) | 1.21 fold enrichment (6-mer frequency, TF over GST control) | 1.16 fold enrichment (6-mer frequency, TF over GST control) | 1.2 fold enrichment (6-mer frequency, TF over GST control) | 1.14 fold enrichment (6-mer frequency, TF over GST control)
ATTGAC | 1.24 fold enrichment (6-mer frequency, TF over GST control) | 1.26 fold enrichment (6-mer frequency, TF over GST control) | 1.36 fold enrichment (6-mer frequency, TF over GST control) | 1.12 fold enrichment (6-mer frequency, TF over GST control) | 1.25 fold enrichment (6-mer frequency, TF over GST control) | 1.19 fold enrichment (6-mer frequency, TF over GST control) | 1.21 fold enrichment (6-mer frequency, TF over GST control) | 1.23 fold enrichment (6-mer frequency, TF over GST control)
ATAACC | 1.08 fold enrichment (6-mer frequency, TF over GST control) | 1.18 fold enrichment (6-mer frequency, TF over GST control) | 1.21 fold enrichment (6-mer frequency, TF over GST control) | 1.22 fold enrichment (6-mer frequency, TF over GST control) | 1.25 fold enrichment (6-mer frequency, TF over GST control) | 1.16 fold enrichment (6-mer frequency, TF over GST control) | 1.15 fold enrichment (6-mer frequency, TF over GST control) | 1.17 fold enrichment (6-mer frequency, TF over GST control)
TACTTG | 1.39 fold enrichment (6-mer frequency, TF over GST control) | 1.45 fold enrichment (6-mer frequency, TF over GST control) | 1.24 fold enrichment (6-mer frequency, TF over GST control) | 1.21 fold enrichment (6-mer frequency, TF over GST control) | 1.34 fold enrichment (6-mer frequency, TF over GST control) | 1.35 fold enrichment (6-mer frequency, TF over GST control) | 1.34 fold enrichment (6-mer frequency, TF over GST control) | 1.24 fold enrichment (6-mer frequency, TF over GST control)
CTTAGC | 1.25 fold enrichment (6-mer frequency, TF over GST control) | 1.23 fold enrichment (6-mer frequency, TF over GST control) | 1.18 fold enrichment (6-mer frequency, TF over GST control) | 1.15 fold enrichment (6-mer frequency, TF over GST control) | 1.16 fold enrichment (6-mer frequency, TF over GST control) | 1.16 fold enrichment (6-mer frequency, TF over GST control) | 1.22 fold enrichment (6-mer frequency, TF over GST control) | 1.2 fold enrichment (6-mer frequency, TF over GST control)
CCGCTT | 1.77 fold enrichment (6-mer frequency, TF over GST control) | 1.89 fold enrichment (6-mer frequency, TF over GST control) | 1.95 fold enrichment (6-mer frequency, TF over GST control) | 1.99 fold enrichment (6-mer frequency, TF over GST control) | 1.62 fold enrichment (6-mer frequency, TF over GST control) | 2.05 fold enrichment (6-mer frequency, TF over GST control) | 1.96 fold enrichment (6-mer frequency, TF over GST control) | 2.17 fold enrichment (6-mer frequency, TF over GST control)
